High-throughput results: PubChem BioAssay, National Center for Advancing Translational Sciences (NCATS)
ELG1 genotox – genotoxicity induction in ELG1-luciferase HEK293T cells | HEK293T ELG1-luciferase reporter, luminescence, 16 h | Potency, µM (top dose mostly 46 µM), inactives show at the top dose activity change, positive = activation, actives largely listed as activators | 330,000 tested, 1.3% active | AID 504466; note: % of control where 0% means no effect; nearly all actives have a fitted effect of over 60% in size
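Quantitative HTS format in 1536-well plates. HEK293T ELG1-luciferase reporter cells receive test compound and are incubated 16 hr at 37 °C, 5% CO2; ONE-Glo added, 30 min room temperature, then luminescence read.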
NPC1 promoter act – activates the NPC1 promoter; Huh7 NPC1 promoter luciferase reporter, 24 h; Potency, µM (titrated, usually from 9.22 µM), for the others: at the highest dose activation, actives largely listed as activators; 320,000 tested, 2.4% active; AID 485313; note: % of control where 0% means no effect; nearly all actives have a fitted effect of over 60% in size
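Stably transfected Huh7 (NPC1 promoter→luciferase), 1500 cells/well in Opti-MEM + 10% FBS, 2 h settle, then compound 24 h at 37 °C. Luminescence after 10 min with Amplite reagent.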
SMN2 splice enh – SMN2 splice variant enhancement. 210,000 tested, 2.8% active. Potency, µM (titrated, usually from 46.1 µM), inactives show at the top dose activity change, positive = activation, actives largely listed as activators. AID 1458. HEK293 SMN2-luciferase splicing reporter, luminescence, 30-36 h; note: % of control where 0% means no effect; nearly all actives have a fitted effect of over 55% in size
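HEK293 cells carry an SMN2 minigene-luciferase reporter in which exon 7 inclusion puts luciferase in frame. Cells were seeded at 2000 cells/well, attached for 10-12 hours, then exposed to compounds for 30-36 hours at 37C before ONE-Glo luminescence.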
Rab9 prom act – activators of Rab9 promoter; Huh7 Rab9 promoter-luciferase reporter, luminescence, 24 h; Potency, µM (titrated, usually from 9.22 µM), without a hit: at the top dose activation, negative = inhibition, usual class: activators; 320,000 tested, 2.8% active; AID 485297; note: % of control where 0% means no effect; nearly all actives have a fitted effect of over 60% in size
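Cell-based reporter: Huh7 stable for Rab9 promoter-driven luciferase, plated in reduced-serum medium with 10% FBS at 1500 cells/well, compound-treated 24 h at 37 °C, luminescence read after 10 min reagent.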
ELG1 DNA repair – ELG1-dependent DNA repair inhibition. AID 504467. HEK293T ELG1-luciferase reporter, luminescence, 16 h; DNA damage induced by 5-fluorouridine. 330,000 tested, 2.3% active. Potency, µM (series often up to 46.1 µM), for the others: at the highest dose activity change, negative = inhibition, usual class: inhibitors; note: % is set by controls: 0 for no effect and ±100 for the full control effect; nearly all actives have a fitted effect of over 55% in size
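HEK293T cells expressing luciferase-tagged ELG1 (2,000/well) received 5-Fluorouridine plus compound or DMSO for 16 hr at 37 °C. Luciferase was read by ONE-Glo luminescence after 30 min at room temperature.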
FLuc modulator – firefly luciferase modulation, counter-screen for miR-21 project; P08659; purified FLuc, Km substrates, luminescence inhibition; Potency, µM (highest dose often 57.5 µM), for inactives: at the highest dose activity change, negative = inhibition, hits mostly inhibitors; 360,000 tested, 6.9% active;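 note: plate controls were vehicle for no effect and reference inhibitor for full effect; nearly all actives have a fitted effect of over 55% in size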
Target sequence (P08659 whole entry, looked up): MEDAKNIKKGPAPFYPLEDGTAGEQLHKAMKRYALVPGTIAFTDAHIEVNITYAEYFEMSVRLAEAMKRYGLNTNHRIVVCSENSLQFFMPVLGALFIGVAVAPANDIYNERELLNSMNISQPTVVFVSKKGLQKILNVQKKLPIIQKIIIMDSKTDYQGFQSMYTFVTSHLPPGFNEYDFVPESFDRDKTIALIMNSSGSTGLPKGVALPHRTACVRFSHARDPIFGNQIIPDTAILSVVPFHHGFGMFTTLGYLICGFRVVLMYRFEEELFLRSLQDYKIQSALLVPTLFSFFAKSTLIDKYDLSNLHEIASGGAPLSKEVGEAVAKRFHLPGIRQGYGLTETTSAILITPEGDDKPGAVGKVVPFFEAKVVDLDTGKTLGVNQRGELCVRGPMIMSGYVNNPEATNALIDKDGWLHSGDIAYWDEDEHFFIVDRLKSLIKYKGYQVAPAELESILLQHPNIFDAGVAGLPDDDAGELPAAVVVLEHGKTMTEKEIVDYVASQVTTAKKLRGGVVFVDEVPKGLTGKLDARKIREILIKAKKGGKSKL
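Purified P. pyralis luciferase (10nM final) with 10uM D-luciferin and 10uM ATP (Km levels) in 50mM Tris acetate pH 7.5, 10mM Mg acetate, 0.01% Tween-20, 0.05% BSA; qHTS 6-point titration, ~60 µM downward; luminescence read.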
An asterisk follows results filed as active; ? = inconclusive; nt = no result given; [ ] = another dose, or the depositor's remark. Compounds with a hit are over-represented: about 9.2% of the library has one in this group of screens. Calls come from the whole dose curve; as a rule, active = well fitted curve in the direction sought with a large enough effect; inconclusive = small, poorly fitted or top-dose-only effect, or another doubt; inactive = no such curve, though single readings can be large; an effect the other way counts as inactive or inconclusive. Potency is the fitted concentration of half-maximal effect.

SMILES	ELG1 genotox	NPC1 promoter act	SMN2 splice enh	Rab9 prom act	ELG1 DNA repair	FLuc modulator
COc1ccc(Cn2c(SCc3ccc(C(=O)NC4CCCCC4)cc3)nc3cccnc32)cc1	nt	nt	nt	nt	nt	-2%
Cc1nnsc1-c1c(C(=O)N2CCOCC2)c(C)nn1-c1ccc(Cl)cc1	-6%	-9%	nt	2%	-5%	7%
Cc1cc(C)c(NC(=O)C2C3/C=C\CCCCC32)c(C)c1 (stereo not drawn)	5%	20%	15%	?	18%	1%
COCCN=C1Sc2nc3ccc(C)cc3cc2CN1Cc1ccco1	12%	16%	20%	22%	?	11µM*
CC(C)NC(=O)Cc1csc2nc(-c3ccccc3)cn12	nt	nt	nt	nt	nt	-8%
Cc1cc(C)n2nc(C(=O)Nc3ccc4c(c3)OCO4)nc2n1	?	19%	?	29%	?	24µM*
O=C(NC1=NCCS1)c1ccc(F)c(S(=O)(=O)N2CCOCC2)c1	0%	nt	nt	nt	15%	nt
C/C(=N\NC(=O)c1ccc(Cl)cc1)c1ccccn1	3.3µM*	?	nt	-20%	?	7.6µM*
Fc1cccc(/C=N/Nc2cc(N3CCOCC3)ncn2)c1	?	1.8µM*	nt	2µM*	?	4.8µM*
Cc1scc(C(=O)N/N=C/c2ccsc2)c1C	10µM*	?	18µM*	2.8µM*	?	2.1µM*
Cc1cc(C(=O)COC(=O)c2ccc[nH]c2=O)c(C)n1C1CC1	?	?	?	3.5µM*	?	4.8µM*
Cc1cccc(-c2cc3nc(-c4ccccc4)cc(N4CCC5(CC4)OCCO5)n3n2)c1	-6%	-1%	-33%	1%	?	2%
Cc1ccc(S(=O)(=O)Nc2ccc(NC(=O)c3cccs3)cc2)cc1	-4%	-6%	11µM*	-2%	?	-4%
COc1ccc(OCc2cccc(C(=O)O)c2)cc1	nt	0.0006µM*	0.04µM*	1µM*	?	0.03µM*
Nc1n[nH]c(N)c1N=Nc1ccc(Cl)cc1	?	9%	16%	22%	?	15µM*
CCCCCN(C(=O)CCC(=O)OCC(=O)Nc1cccc(SC)c1)c1c(N)n(CCCC)c(=O)[nH]c1=O	1%	1%	nt	-5%	1%	-14%
CSc1cccc(NC(=O)C2CCN(S(=O)(=O)c3ccc4c(c3)CCCN4C(=O)C3CCC3)CC2)c1	nt	nt	nt	nt	nt	-8%
CN(C)c1ccc(CNC(=O)c2ccc(NC(=O)c3nsc4ccccc34)cc2)cc1	nt	nt	nt	nt	nt	2.7µM*
CN(C)c1ccnc2sc(C(=O)NCc3ccccc3)c(N)c12	?	14%	nt	15%	?	?
O=C(Nc1ccc(N2CCN(C(=O)c3ccc(Cl)cc3)CC2)cc1)c1cc2ccccc2o1	-4%	-4%	-22%	-13%	?	0%
CCCN(CCC)CCCNC(=O)C1CCCN(S(=O)(=O)c2cccc3nsnc23)C1 (stereo not drawn)	nt	nt	2%	nt	nt	1%
CCOC(=O)[C@H]1[C@H]2COc3ccc(Br)cc3[C@@H]2N2C(=O)CN(Cc3ccc(OC)cc3)C(=O)[C@@]12C	-7%	1%	nt	-8%	-20%	0%
CCN(CC)c1ccc2cc(-c3nc(-c4cccs4)no3)c(=O)oc2c1	nt	nt	nt	nt	nt	3.8µM*
CCOc1ccc(CCNC(=O)Cn2ncc3c(=O)oc4ccc(C)cc4c32)cc1	nt	nt	-15%	nt	nt	0%
COc1ccccc1NC(=O)CSc1nnc2ccc(-c3ccccn3)nn12	-5%	8%	nt	-1%	?	2%
SMILES	ELG1 genotox	NPC1 promoter act	SMN2 splice enh	Rab9 prom act	ELG1 DNA repair	FLuc modulator
CCN(CC)c1ccc(/C=C/c2cc(-c3ccccc3)c3ccccc3n2)cc1	-1%	-7%	nt	-4%	12%	?
CCCCCCNc1ncnc2c1sc1nc(N3CCOCC3)c3c(c12)CCCC3	nt	nt	12%	nt	nt	0%
CC(C)(C)N1C(=O)Cc2c1nc(N)c1c(N)nc(N3CCCCC3CO)c(C#N)c21 (stereo not drawn)	2%	24%	2%	23%	18%	8.5µM*
O=S(=O)(Nc1cccc(-c2ccc(N3CCCCCC3)nn2)c1)c1cccc(F)c1	?	3.2µM*	nt	3.2µM*	?	2.4µM*
COc1cc2sc(NC(=O)c3ccco3)nc2cc1Cl	2.3µM*	0.71µM*	nt	0.56µM*	?	?
COc1ccc(OCCN2C(=O)c3ccccc3C2=O)cc1	13%	18%	4%	?	?	?
COc1ccc(Nc2cc(C)nc(N)n2)cc1	13%	22%	nt	?	?	?
C=CCn1c(-c2ccc(C)cc2)nc2ccccc21	?	11%	-22%	18%	?	11µM*
Cc1ccc(NC(=O)C(=O)NCC2CCCO2)cc1 (stereo not drawn)	?	?	14µM*	4µM*	?	?
O=C(O)c1sc2cccc(Cl)c2c1Cl	-1%	0%	nt	2%	?	5.4µM*
Cc1cc(C)c(NC(=O)Nc2ccc3snnc3c2)c(C)c1	nt	nt	-1%	nt	nt	2%
C=CCn1c(NCCc2ccccc2)nc2c1c(=O)n(C)c(=O)n2C	-9%	-11%	-65%	-23%	?	-1%
c1ccc(Cn2nc(-c3ccccc3)nc2-c2ccccc2)cc1	?	13%	25%	18%	?	21µM*
COc1cccc(/C=N/NC(=O)c2ccccc2NC(=O)c2ccco2)c1OC	-2%	0%	nt	-3%	10%	11µM*
COc1cc(-c2nc(-c3ccccc3)c(-c3ccc(Br)cc3)[nH]2)cc(OC)c1O	nt	nt	8%	nt	nt	-1%
